# Assay results: PubChem BioAssay
# Inconclusive results are not listed. For some assays here: Potency and affinity values are given separately. Activity calls are given as the source filed them. Unless noted, the rule behind the calls is not given here.
# Legend:
# [1] = target: 6-phosphogluconate dehydrogenase, decarboxylating (Homo sapiens) (UniProt P52209); assay: 6PGD enzyme inhibitors, primary screen, biochemical, human, recombinant enzyme, NADPH absorbance (AID 1159550;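 active = at least 20% inhibition of 6-phosphogluconate dehydrogenase activity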); details: recombinant 6PGD, NADPH absorbance 341 nm; at 10 µM; stronger effect = higher value
# 6-phosphogluconate dehydrogenase, decarboxylating (Homo sapiens), sequence (P52209 whole entry, looked up): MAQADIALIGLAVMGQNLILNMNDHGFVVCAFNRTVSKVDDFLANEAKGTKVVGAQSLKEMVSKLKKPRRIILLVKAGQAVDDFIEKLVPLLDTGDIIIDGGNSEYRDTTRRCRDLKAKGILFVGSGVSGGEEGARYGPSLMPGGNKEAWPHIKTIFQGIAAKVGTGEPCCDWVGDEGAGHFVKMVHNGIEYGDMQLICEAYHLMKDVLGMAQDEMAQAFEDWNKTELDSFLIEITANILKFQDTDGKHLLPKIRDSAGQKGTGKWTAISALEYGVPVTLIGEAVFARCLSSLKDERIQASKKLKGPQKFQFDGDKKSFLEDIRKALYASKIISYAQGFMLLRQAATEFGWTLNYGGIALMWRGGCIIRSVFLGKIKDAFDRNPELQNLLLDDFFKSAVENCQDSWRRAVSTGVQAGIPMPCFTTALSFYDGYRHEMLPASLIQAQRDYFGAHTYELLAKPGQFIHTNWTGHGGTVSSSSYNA
# [2] = differential killing of epithelial or mesenchymal cells, primary screen, imaging, PC-3E GFP, TEM4-18 mCherry, co-culture (AID 1345086;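 active = compounds killing one labelled cell type while sparing the other, by normalised counts and ratio limits, not self-fluorescent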;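 for all read-outs here: cells exposed to compound for 72 h before imaging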;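 for red/green cell ratio (normalised): normalised mesenchymal count divided by normalised epithelial count so high means epithelial killing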); details: imaging cell counts, at 1 µM; for red/green cell ratio (normalised): actives lie on both sides
# [3] = tested on: Aerobactin synthetase IucA (Klebsiella pneumoniae hvKP1); assay: Biochemical IucA enzyme inhibition primary screen of the Spectrum library (AID 1346200); details: malachite green pyrophosphate, A620, at 8 µM, stronger effect = lower value;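 note: 100% = wells without compound and 0% = wells lacking enzyme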
# [4] = target: Mitogen-activated protein kinase 7 (Homo sapiens) (UniProt Q13164); assay: ERK5 transactivation activators in reporter cells, primary screen, cell-based, HTS (AID 1508626;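 active = luciferase signal above three times the same-plate solvent-only control wells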;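 note: luciferase driven by Gal4-ERK5 fusion binding five Gal4 sites before minimal TATA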); details: HeLa Gal4-ERK5 transactivation, 18 h, at 5 µM, stronger effect = higher value
# Mitogen-activated protein kinase 7 (Homo sapiens), sequence (Q13164 whole entry, looked up, the tested form may be a part): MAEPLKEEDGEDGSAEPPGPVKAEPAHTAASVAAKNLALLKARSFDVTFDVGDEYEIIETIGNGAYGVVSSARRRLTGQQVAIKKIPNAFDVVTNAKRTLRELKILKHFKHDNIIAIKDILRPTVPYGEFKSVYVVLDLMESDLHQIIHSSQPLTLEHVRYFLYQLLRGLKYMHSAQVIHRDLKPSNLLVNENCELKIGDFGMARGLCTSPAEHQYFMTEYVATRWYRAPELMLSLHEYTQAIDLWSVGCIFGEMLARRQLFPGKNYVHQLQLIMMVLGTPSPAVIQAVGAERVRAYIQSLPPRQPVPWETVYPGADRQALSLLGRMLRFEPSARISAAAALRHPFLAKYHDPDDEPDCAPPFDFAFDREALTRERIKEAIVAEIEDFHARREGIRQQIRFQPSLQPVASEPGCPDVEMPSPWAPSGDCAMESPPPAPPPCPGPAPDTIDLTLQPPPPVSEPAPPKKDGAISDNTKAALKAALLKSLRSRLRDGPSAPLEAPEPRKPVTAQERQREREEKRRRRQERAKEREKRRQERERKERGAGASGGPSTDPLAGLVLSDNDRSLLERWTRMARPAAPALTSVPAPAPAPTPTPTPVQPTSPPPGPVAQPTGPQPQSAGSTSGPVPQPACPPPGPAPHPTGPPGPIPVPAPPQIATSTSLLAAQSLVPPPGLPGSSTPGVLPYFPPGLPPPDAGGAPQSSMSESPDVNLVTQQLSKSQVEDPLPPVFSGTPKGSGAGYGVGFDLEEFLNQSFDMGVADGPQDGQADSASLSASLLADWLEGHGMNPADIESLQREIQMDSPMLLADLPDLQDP
# [5] = polyglutamine-triggered caspase-3 activation inhibitors, cell-based (AID 1583); details: polyglutamine-induced caspase-3 activation, cell assay; stronger effect = higher value;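 tested at 10 µM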
# [6] = suppressors of polyQ aggregation in yeast, 75Q-TubU reporter (AID 1593); details: Yeast 75Q polyglutamine aggregation reporter
# [7] = enhancers of SMN2 over SMN1 splicing, cell-based, SMN2/SMN1 luciferase reporters (AID 1598); details: SMN2 vs SMN1 luciferase splicing reporter cells, at 10 µM; SMN1 luciferase ratio: measured here: SMN1 luciferase reporter average; SMN2 luciferase ratio: measured here: SMN2 luciferase reporter average, stronger effect = higher value; SMN2/SMN1 luciferase ratio: stronger effect = higher value
# [8] = rescue of polyQ-huntingtin neuronal dysfunction in worms, whole organism, C. elegans mechanosensory neurons, N-terminal huntingtin (AID 1599); details: touch response, stronger effect = higher value
# [9] = inhibitors of mitochondrial cytochrome c release, biochemical, purified mitochondria (AID 1603); details: stronger effect = lower value;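 note: mouse liver mitochondria challenged with calcium chloride; signal normalized to the plate average as 100%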
# [10] = inhibitors of polyQ protein aggregation (AID 1604); details: polyglutamine-induced protein aggregation inhibition assay; stronger effect = higher value; tested at 2.5 µM
# [11] = protection against mutant huntingtin cytotoxicity, PC12 cells, LDH release (AID 1610); details: PC12 mutant huntingtin toxicity, final LDH at 4 uM, stronger effect = lower value
# [12] = enhancers of glutamate uptake in motor neurons, MN-1 cell line (AID 1612); details: MN-1 motor neuron cells, stronger effect = higher value;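 note: tested at 1 µM final; 0% = mean of DMSO vehicle wells on each plate; positive means more glutamate uptake than control and negative means less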
# [13] = suppressors of polyglutamine aggregation in yeast, 75Q-TubH (AID 1616); details: S. cerevisiae 75Q-TubH polyglutamine aggregation suppression; stronger effect = higher value
# [14] = counts scaled to control wells, 1 = unselective
# [15] = measured here: epithelial PC-3E GFP cell survival
# [16] = measured here: mesenchymal TEM4-18 mCherry cell survival
smiles,measurement,setting,value
O=C1c2ccccc2-c2cccc3cccc1c23,inhibition,[1],-2.36% (inactive)
same,red/green cell ratio (normalised),[2]; [14],0.82 (inactive)
same,normalised cell number,[2]; [15],1.23
same,normalised cell number,[2]; [16],1.01
same,activity remaining,[3],106% (inactive)
same,luciferase signal,[4],64 AU (inactive)
CC(=O)C1CCC2C3CCC4C[C@H](O)CCC4(C)C3C[C@H](O)C12C (stereo partly drawn),inhibition,[1],-3.34% (inactive)
same,red/green cell ratio (normalised),[2],1.12 (inactive)
same,normalised cell number,[2]; [15],0.99
same,normalised cell number,[2]; [16],1.11
same,activity remaining,[3],112% (inactive)
same,luciferase signal,[4],32 AU (inactive)
CCOC(=O)C1C(C=C(C)C)C1(C)C (stereo not drawn),inhibition,[1],-0.74% (inactive)
same,red/green cell ratio (normalised),[2],0.99 (inactive)
same,normalised cell number,[2]; [15],1.19
same,normalised cell number,[2]; [16],1.18
same,activity remaining,[3],107% (inactive)
same,luciferase signal,[4],60 AU (inactive)
CC(=O)OC1CCC23C(=O)OC45CCC(C6=CC(=O)OC6)C4(C)CCC2C5CCC3(O)C1 (stereo not drawn),inhibition,[1],-5.39% (inactive)
same,red/green cell ratio (normalised),[2],0.32 (inactive)
same,normalised cell number,[2]; [15],0.2
same,normalised cell number,[2]; [16],0.07
same,activity remaining,[3],124% (inactive)
same,luciferase signal,[4],16 AU (inactive)
CC(C)c1ccc2c(c1O)CC[C@H]1C3=C(CC[C@]21C)C(=O)OC3,inhibition,[1],-50.6% (inactive)
same,red/green cell ratio (normalised),[2],0.95 (inactive)
same,normalised cell number,[2]; [15],1.07
same,normalised cell number,[2]; [16],1.02
same,activity remaining,[3],90.4% (inactive)
same,luciferase signal,[4],64 AU (inactive)
CC1(C)C2CC(=O)[C@]3(C)C(CC[C@@]4(C)[C@H](c5ccoc5)OC(=O)C5OC543)[C@@]2(C)[C@@H](O)C[C@H]1O (stereo partly drawn),inhibition,[1],-2.4% (inactive)
same,red/green cell ratio (normalised),[2],1.04 (inactive)
same,normalised cell number,[2]; [15],0.78
same,normalised cell number,[2]; [16],0.8
same,activity remaining,[3],107% (inactive)
same,luciferase signal,[4],80 AU (inactive)
O=c1cccc2n1CC1CC2CN2CCCC[C@@H]12 (stereo partly drawn),inhibition,[1],1.69% (inactive)
same,red/green cell ratio (normalised),[2]; [14],1.02 (inactive)
same,normalised cell number,[2]; [15],0.92
same,normalised cell number,[2]; [16],0.94
same,activity remaining,[3],116% (inactive)
same,luciferase signal,[4],56 AU (inactive)
O=C1C=C2C(=CCOC2O)O1 (stereo not drawn),inhibition,[5],71.1%
same,score,[6],1.15
same,SMN1 luciferase ratio,[7],0.26
same,SMN2/SMN1 luciferase ratio,[7],2.76 (active)
same,SMN2 luciferase ratio,[7],0.46
same,rescue above control,[8],-6.1
same,cytochrome c release ratio,[9],0.78
same,inhibition of aggregation,[10],0%
same,normalised LDH release,[11],0.848
same,glutamate uptake change,[12],-4.18%
same,aggregation suppression score,[13],0.84
same,inhibition,[1],4.22% (inactive)
same,red/green cell ratio (normalised),[2],0.44 (inactive)
same,normalised cell number,[2]; [15],0.14
same,normalised cell number,[2]; [16],0.06
same,activity remaining,[3],124% (inactive)
same,luciferase signal,[4],3170 AU (active)
C=C(C)c1cc2cc(C(C)=O)c(O)cc2o1,inhibition,[1],13.2% (inactive)
same,red/green cell ratio (normalised),[2],0.8 (inactive)
same,normalised cell number,[2]; [15],1.14
same,normalised cell number,[2]; [16],0.92
same,activity remaining,[3],104% (inactive)
same,luciferase signal,[4],64 AU (inactive)
COc1cc2c(cc1-c1cc3cc4ccoc4cc3oc1=O)OCO2,inhibition,[1],0.213% (inactive)
same,red/green cell ratio (normalised),[2],0.88 (inactive)
same,normalised cell number,[2]; [15],0.99
same,normalised cell number,[2]; [16],0.87
same,activity remaining,[3],113% (inactive)
same,luciferase signal,[4],44 AU (inactive)
CC(=O)Oc1ccc(/C=C/c2cc(OC(C)=O)cc(OC(C)=O)c2)cc1,inhibition,[1],-2.26% (inactive)
same,red/green cell ratio (normalised),[2],1.01 (inactive)
same,normalised cell number,[2]; [15],0.98
same,normalised cell number,[2]; [16],1
same,activity remaining,[3],103% (inactive)
same,luciferase signal,[4],20 AU (inactive)
CC(C)CCCC1(C)C=Cc2c(O)c3c(c(CCC(C)C)c2O1)OC12C(CC4CC1C(C)(C)OC2(CCC(C)C(=O)O)C4O)C3=O (stereo not drawn),inhibition,[1],0.442% (inactive)
same,red/green cell ratio (normalised),[2],0.9 (inactive)
same,normalised cell number,[2]; [15],0.98
same,normalised cell number,[2]; [16],0.88
same,activity remaining,[3],98% (inactive)
same,luciferase signal,[4],76 AU (inactive)
